Consider 15 molecules from PubChem BioAssay (NCI).

Common to all, as to assay: NCI-60 one-dose screen, 48 h (100 = growth as untreated, 0 = no growth, -100 = all killed)
Conditions in all cases: 10 µM unless noted

Assay [1] deals with SR leukemia.
Assay [2] relates to RPMI-8226 leukemia.
Assay [3] deals with OVCAR-8 ovarian.
Assay [4] concerns OVCAR-5 ovarian.
Assay [5] has as its system OVCAR-4 ovarian.
The test system of assay [6] is SK-OV-3 ovarian.
Assay [7] relates to IGROV1 ovarian.
Assay [8] concerns OVCAR-3 ovarian.
The test system of assay [9] is HS 578T breast.
Assay [10] deals with NCI/ADR-RES ovarian.
The test system of assay [11] is T-47D breast.
Assay [12] has as its system BT-549 breast.
Assay [13] deals with MDA-MB-435 melanoma.
For assay [14], the system named is SW-620 colon.
The test system of assay [15] is MCF7 breast.
Assay [16] deals with HCT-116 colon.
For assay [17], the system named is HCC-2998 colon.
The subject of assay [18] is KM12 colon.

Structures are written as SMILES. Compounds without any hit were thinned out: in the full panel of roughly 83,000, 20% have a hit.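 Percent growth is the endpoint: 0 to 100 indicates growth inhibition (40 means 60% inhibition), 0 means no net growth, and negative values indicate cell death.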 A number with no mark means an inactive call. The source made the active and inactive calls. How the source made its calls: active means growth percent below 10; inactive means the rest.

For the molecule `N#Cc1cnc2cc(OC[C@@H](O)CO)c(NC(=O)CC3CSSC3)cc2c1Nc1ccc(OCc2cccc(F)c2)c(Cl)c1`, the growth in assay [1] was 1.96% (active); in assay [2] it was -29.7% (active); in assay [3], -48.2% (active); in [4] it was -72.8% (active); in assay [5], -64.4% (active); in assay [6] it was -86.2% (active). Also, the growth in assay [7] was -56% (active); in assay [8], -81.3% (active); in assay [9] it was -39.8% (active); in assay [10], 85.9%; in [11], -60.9% (active); in assay [12], -71% (active). For the same molecule, the growth was -85.2% (active) in assay [13]; -74.8% (active) in assay [14]; -58.8% (active) in [15]; -60.5% (active) in assay [16]; -78.2% (active) in assay [17]; -79.6% (active) in assay [18].

Consider `C[C@H]1OC(=O)/C=C/[C@@H](O)[C@@H](O)CCCCCCCC[C@@H]1O`, for which the growth in assay [1] was 118%; in [2], 101%; in [3], 89.6%; in assay [4], 95.6%; in [5] it was 101%; in assay [6], 94.9%. Further, the growth in [7] is 103%; in assay [8], 109%; in [9] it was 101%; in assay [10], 98.1%; in assay [11], 59.9%; in [12], 105%. Moreover, the growth in assay [13] was 106%; in [14] it was 102%; in assay [15], 101%; in assay [16] it was 88.4%; in [17], 102%; in assay [18] it was 101%.

In the case of `CCCCC[C@H]1C/C=C2/C(=O)C(Cl)=C[C@@H]2C/C=C\CCCC(=O)O[C@@H](CCCCC)C/C=C2/C(=O)C(Cl)=C[C@@H]2C/C=C\CCCC(=O)O1`, the growth in [1] was -7.23% (active); in [2], -13.6% (active); in assay [3] it was -13.9% (active); in assay [4], -44.4% (active); in assay [5], 16%; in assay [6], -21.4% (active). In addition, the growth was -44.4% (active) in [7]; -82.7% (active) in assay [8]; 32.4% in [9]; 19.8% in [10]; -20.3% (active) in [11]; -52.7% (active) in [12]. The growth in [13] was -16.1% (active); in assay [14], -41.6% (active); in assay [15], -42.1% (active); in assay [16], -98.7% (active); in assay [17] it was -88.6% (active); in assay [18] it was -73% (active).

For the molecule `COc1ccc(-c2n/c(=C\c3c(O)[nH]c4ccc(OC)cc34)cc3c2=Nc2ccccc2-3)cc1`, the growth in assay [1] is 7.13% (active); in [2] it was -38.5% (active); in [3], 11.8%; in [4] it was 135%; in assay [5], -42.1% (active); in assay [6], 114%. Besides, the growth in assay [7] is 98.3%; in assay [8], -57.5% (active); in [9], 26.1%; in assay [10], 4.41% (active); in assay [11], 93%; in [12] it was -20.1% (active). The growth is 3.6% (active) in assay [13]; 0.413% (active) in [14]; -22.7% (active) in assay [15]; -72.6% (active) in [16]; 22.7% in assay [17]; 8.66% (active) in assay [18].

Take `NC1=NN=C2N(N)C(=O)c3cnn(-c4ccccc4)c3N2c2nc(-c3ccccc3)cc(-c3ccccc3)c21`: the growth is 103% in assay [1]; 93.5% in assay [2]; 102% in [3]; 104% in assay [4]; 82.8% in assay [5]; 93.2% in [6]. Moreover, the growth in assay [7] was 89%; in assay [8], 116%; in assay [9], 101%; in assay [10], 92.1%; in assay [11] it was 71.1%; in [12], 108%. The growth is 108% in assay [13]; 104% in assay [14]; 65.5% in [15]; 93.7% in assay [16]; 107% in [17]; 103% in [18].

With `Cc1csc(Nc2nc(-c3cccc(Br)c3)nc(C(Cl)(Cl)Cl)n2)n1`, the growth in [1] is 67.7%; in assay [2], 35.8%; in assay [3], 75.6%; in assay [4], 69.9%; in assay [5], 76.8%; in assay [6] it was 76.1%. In addition, the growth was 91.9% in assay [7]; 14.9% in assay [8]; 59.6% in [9]; 60.4% in [10]; 13.9% in [11]; 85.4% in assay [12]. In addition, the growth in [13] was 65.3%; in assay [14], 52.6%; in assay [15], 28.9%; in assay [16], 47.7%; in assay [17], 16.1%; in assay [18] it was 27.7%.

For `COc1ccc(C2=NN(c3nc(-c4ccc(OC)cc4)c(C#N)c(=O)n3C)C(=O)CC2)cc1`, the growth in assay [1] is 87.2%; in [2], 95%; in assay [3] it was 101%; in assay [4], 72.3%; in assay [5], 105%; in assay [6], 96%. The growth in [7] is 96.3%; in assay [8], 104%; in [9], 94.9%; in [10], 101%; in [11], 92.4%; in assay [12], 107%. In addition, the growth in assay [13] was 109%; in [14] it was 108%; in assay [15], 92%; in assay [16] it was 97.4%; in [17], 91.8%; in [18], 107%.

For the molecule `Cc1cccc2c1NC(=O)[C@@]21[C@H](C(=O)c2ccccc2)[C@]2(C(=O)Nc3ccccc32)[C@H]2CCCN21`, the growth in [1] was -6.48% [100 µM] (active); in [2], 30.9% [100 µM]; in [3], -17.2% [100 µM] (active); in assay [4] it was 101% [100 µM]; in [5] it was -20.3% [100 µM] (active); in assay [6], 11.1% [100 µM]. The growth is 43% [100 µM] in [7]; 2.54% [100 µM] (active) in assay [8]; 16% [100 µM] in assay [9]; 109% [100 µM] in assay [10]; 32.6% [100 µM] in assay [11]; 10.4% [100 µM] in assay [12]. In addition, the growth was 61.8% [100 µM] in assay [13]; 11.7% [100 µM] in [14]; -4.76% [100 µM] (active) in assay [15]; -36.1% [100 µM] (active) in [16]; 19.7% [100 µM] in [17]; 40.3% [100 µM] in [18].

In the case of `Cc1ccc(Sc2sc(-c3ccccc3)nc2[P+](c2ccccc2)(c2ccccc2)c2ccccc2)cc1`, the growth was -10.1% (active) in [1]; -39.2% (active) in [2]; 7.53% (active) in assay [3]; 25.4% in assay [4]; 2.09% (active) in assay [5]; -22.5% (active) in [6]. For the same molecule, the growth in assay [7] was -0.559% (active); in assay [8], -9.1% (active); in assay [9], -1.87% (active); in [10] it was -7.72% (active); in assay [11] it was -9.83% (active); in assay [12], -15.4% (active). The growth in [13] is -16.3% (active); in [14], 8.24% (active); in [15], -4.53% (active); in assay [16], -14.3% (active); in [17], -11.2% (active); in assay [18], -37.6% (active).

Consider `COc1ccc(-n2c(/C=C/c3ccc(O)c(OC)c3)cc(/C=C/c3ccc(O)c(OC)c3)nc2=O)cc1`, for which the growth in [1] is 14.2%; in assay [2], 21.4%; in [3] it was 66%; in [4], 112%; in [5], 62.5%; in assay [6], 62.3%. Further, the growth in [7] is 63.5%; in [8], 41.4%; in assay [9] it was 62.5%; in [10] it was 84.3%; in assay [11], 51.8%; in assay [12], 30.9%. Besides, the growth in assay [13] was 29.6%; in assay [14], 29.8%; in assay [15], 19.7%; in assay [16] it was 21.1%; in assay [17], 94.9%; in assay [18], 42%.

For the molecule `COc1ccc(C2NC(=O)Nc3ccccc32)c(OC)c1` (stereo not given), the growth in assay [1] is 91.7%; in assay [2], 108%; in assay [3], 101%; in [4], 112%; in [5] it was 105%; in assay [6], 95.3%. Moreover, the growth in assay [7] was 98.2%; in [8] it was 112%; in assay [9] it was 94.8%; in assay [10], 99%; in assay [11] it was 91.4%; in [12], 109%. For the same molecule, the growth in assay [13] is 101%; in [14] it was 114%; in assay [15] it was 84.6%; in [16], 104%; in [17] it was 92.7%; in assay [18], 110%.

`COc1cc(NC(C)CN(CC(C)C)C(C)C)c2ncccc2c1` (stereo not given): the growth in assay [1] was 90.2%; in [2] it was 102%; in assay [3], 90.1%; in assay [4], 109%; in assay [5], 40.2%; in assay [6], 101%. The growth in assay [7] was 110%; in assay [8] it was 92.9%; in assay [9], 115%; in [10] it was 93.3%; in [11], 31%; in assay [12] it was 108%. In addition, the growth in assay [13] is 114%; in assay [14], 92.9%; in assay [15], 43%; in assay [16], 88.6%; in assay [17], 103%; in [18], 93.2%.

In the case of `COc1ccc2c(c1)C(Br)=C(CCO)C2c1ccccc1` (stereo not given), the growth in assay [1] is 112%; in assay [2] it was 40.7%; in assay [3] it was 86.1%; in [4] it was 78%; in assay [5], 87.3%; in assay [6], 78.1%. In addition, the growth is 83.5% in assay [7]; 26% in [8]; 35.7% in [9]; 65.1% in assay [10]; 54.3% in [11]; 87.7% in assay [12]. In addition, the growth was 91.8% in assay [13]; 73.2% in assay [14]; 58.8% in [15]; 57.3% in assay [16]; 49.3% in assay [17]; 42.8% in assay [18].

As for `CC(=O)OCCCCCCn1c2ccccc2c2c3c(c4c5ccccc5n(C)c4c21)C(=O)N(O)C3=O`, the growth in assay [1] is 17.1%; in assay [2] it was 31.2%; in assay [3], 66.3%; in assay [4], 98.6%; in assay [5], 70.5%; in assay [6] it was 86.9%. Further, the growth is 49.6% in assay [7]; 77.2% in [8]; 124% in assay [9]; 52.1% in assay [10]; 42.9% in assay [11]; 69.2% in assay [12]. Besides, the growth in [13] was 75.9%; in assay [14], 76.4%; in [15], 30.4%; in assay [16], 48.6%; in assay [17] it was 76%; in assay [18] it was 68.8%.

`CC1(C)[C@@H](O)CC[C@]2(C)[C@H]3CC[C@@H]4[C@H]5[C@H](C(=O)/C=C/c6ccc(C(F)(F)F)cc6)CC[C@]5(CO)CC[C@@]4(C)[C@]3(C)CC[C@@H]12`: the growth in [1] was 17.8%; in [2], 28.2%; in assay [3], 55.7%; in assay [4] it was 109%; in assay [5], 38.4%; in assay [6] it was 98.6%. Further, the growth in assay [7] is 61.5%; in assay [8] it was 51.8%; in [9], 59.6%; in [10], 70.5%; in assay [11] it was 34.1%; in assay [12], 60%. In addition, the growth in assay [13] was 42.5%; in [14] it was 44.5%; in [15], 32.3%; in assay [16], 15.3%; in assay [17], 77.2%; in assay [18], 68.7%.
